Common to all, as to experiment: NCI-60 one-dose screen, 48 h (100 = growth as untreated, 0 = no growth, -100 = all killed)
Conditions in all cases: 10 µM unless noted

Test [1] concerns T-47D breast.
Test [2] deals with BT-549 breast.
Test [3] relates to MDA-MB-435 melanoma.
Test [4] relates to SW-620 colon.
Test [5] deals with MCF7 breast.
The subject of test [6] is HCT-116 colon.
For test [7], the system named is HCC-2998 colon.
The subject of test [8] is KM12 colon.

This passage reports growth results from PubChem BioAssay (NCI).

Compounds without any hit were thinned out: in the full panel of roughly 83,000, 20% have a hit.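 Assay: single dose, 48 h. Readout: percent growth (0 = no net growth; negative = cell death). Active: <10.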 A number with no mark means an inactive call. The source made the active and inactive calls.

Consider `O=C(/C=C/c1cccc(Cl)c1)c1cccc(OCCCOc2cccc(C(=O)/C=C/c3cccc(Cl)c3)c2)c1`, for which the growth in test [1] is 90.4%; in test [2], 90.2%; in test [3], 102%; in test [4], 90.7%; in test [5] it was 20.8%; in test [6] it was 37%. Further, the growth was 109% in test [7] and 96.8% in test [8].
Regarding `O=C(O)c1ccc(-n2cc(/C=N/Nc3ccccc3)c(-c3ccc(F)cc3F)n2)cc1`, the growth is 35.4% in test [1]; 95.2% in test [2]; 45.9% in test [3]; 30.1% in test [4]; 41.6% in test [5]; 37.7% in test [6]. The growth in test [7] was 81.1%; in test [8], 29.3%.
For the molecule `COC12C=C/C(=C(/C(=O)OCc3ccncc3)C(=O)CCCCCCCCC3(OC)C=C/C(=C(/C(=O)OCc4ccncc4)C(=O)CCCCCCCC1)O3)O2`, the growth in test [1] was 8.61% (active); in test [2] it was -14.7% (active); in test [3], -53.8% (active); in test [4], 9.25% (active); in test [5] it was -42.2% (active); in test [6] it was -62.2% (active). In addition, the growth in test [7] was -83.4% (active); in test [8], -77.2% (active).
`COc1ccc(CNc2c3ccccc3nc3ccccc23)cc1`: the growth in test [1] was 44.9%; in test [2], 80.1%; in test [3] it was 40.2%; in test [4] it was 25.6%; in test [5], 12.6%; in test [6], 9.53% (active). The values for the growth in test [7] and in test [8] were 38.6% and 33.2%, respectively.
On to `CCSc1nc2scc(C)c2c(=O)[nH]1`, for which the growth in test [1] is 101%; in test [2], 96.8%; in test [3], 105%; in test [4] it was 104%; in test [5] it was 96.3%; in test [6] it was 101%. In addition, the growth in test [7] was 106%; in test [8], 103%.
In the case of `Cc1ccc2c(n1)C(=O)C(Br)=C(C1CCCC1)C2=O`, the growth is 90% in test [1]; 95.5% in test [2]; 108% in test [3]; 85.8% in test [4]; 89.8% in test [5]; 73.7% in test [6]. For the same molecule, the growth in test [7] was 115%; in test [8], 99.6%.
Regarding `CCCCNC(=O)Oc1ccc(/C(=C(/C)Cc2ccc(OC)cc2)c2ccc(OCCN(CC)CC)cc2)cc1`, the growth in test [1] was 42.1%; in test [2], 87.1%; in test [3] it was 66.8%; in test [4], 93.3%; in test [5], 28.5%; in test [6], 42.7%. Moreover, the growth is 85.6% in test [7] and 85.1% in test [8].
Consider `COC(=O)c1c(C)c2n(c1C)C(=O)C(c1ccccc1)=C2`, for which the growth in test [1] is 37.1%; in test [2], 51.2%; in test [3], 78.1%; in test [4], 93%; in test [5], 39%; in test [6], 74.2%. The growth in test [7] is 75.1%; in test [8], 78.2%.
`COc1ccc(NC(=O)c2sc3nc(C)c(C(=O)/C=C/c4ccccc4)cc3c2N)cc1`: the growth in test [1] is 57.7%; in test [2] it was 50%; in test [3], 15.7%; in test [4], 2.56% (active); in test [5], 14.9%; in test [6] it was 12.3%. Also, the figures for the growth in test [7] and in test [8] were 25.2% and 18.7%, respectively.
As to `COCCOc1cc2ncnc(N3CCN(c4ncc(S(=O)(=O)N5CCCCC5)cn4)CC3)c2cc1OCCOC`, the growth in test [1] is 87%; in test [2], 105%; in test [3] it was 105%; in test [4] it was 109%; in test [5], 78.7%; in test [6] it was 100%. The figures for the growth in test [7] and in test [8] were 99.3% and 97.6%, respectively.
As for `CCN(CC)Cc1cc(C=C2C(=O)NC(=S)NC2=O)cc(OC)c1O`, the growth was 114% in test [1]; 110% in test [2]; 105% in test [3]; 107% in test [4]; 97.6% in test [5]; 114% in test [6]. The growth is 118% in test [7] and 111% in test [8].
For the molecule `CCOC(=O)C(=O)C(C(=O)OCC)c1ccccc1` (stereo not drawn), the growth is 100% in test [1]; 97.3% in test [2]; 101% in test [3]; 103% in test [4]; 101% in test [5]; 96.2% in test [6]. Moreover, the growth is 114% in test [7] and 107% in test [8].
For the molecule `CN(C)CCNC(=O)c1ccc(-c2nc3ccc4[nH]ncc4c3c3c2C2CCC3C2)cc1` (stereo not drawn), the growth in test [1] was 43.6%; in test [2] it was 2.26% (active); in test [3] it was 42%; in test [4], 17.8%; in test [5], 9.64% (active); in test [6], 9.52% (active). Moreover, the growth is 38.5% in test [7] and 2.75% (active) in test [8].
Take `N#Cc1ccc(O)c(C2=NCC(c3ccccc3)O2)c1` (stereo not drawn): the growth in test [1] is -5.7% (active); in test [2] it was 31.9%; in test [3], 57.8%; in test [4], 28.6%; in test [5], 25.3%; in test [6], 17.5%. For the same molecule, the figures for the growth in test [7] and in test [8] were 47.8% and 37.2%, respectively.
As to `NC(=O)CSc1oc(-c2ccccc2)nc1S(=O)(=O)c1ccc(Br)cc1`, the growth in test [1] is 57.8%; in test [2] it was 62.1%; in test [3], 81%; in test [4] it was 94.4%; in test [5], 75%; in test [6] it was 50.6%. For the same molecule, the growth in test [7] is 93.3%; in test [8] it was 89%.
Consider `CC(=O)O[C@H]1CC2CCC3C(CC[C@@]4(C)C3C[C@H]([N+]3(C)CCCCC3)[C@@H]4OC(C)=O)[C@@]2(C)C[C@@H]1N1CCCCC1` (stereo partly drawn), for which the growth in test [1] was 109%; in test [2], 108%; in test [3] it was 99.5%; in test [4], 106%; in test [5] it was 111%; in test [6], 101%. The figures for the growth in test [7] and in test [8] were 111% and 108%, respectively.
